Only a selection was taken, and hits are over-represented in it overall.
nsP2pro inh: Primary qHTS for inhibitors of NSP2Pro chikungunya virus (CHIKV). Polyprotein P1234 (Chikungunya virus (strain S27-African prototype)), Q8JUX6. FRET peptide cleavage, nsP2pro, fluorescence 1 h. Potency, µM (doses to about 24.9 µM), inactives show at the top dose activity change, negative = inhibition, actives largely listed as inhibitors. 31,000 tested, 1.1% active. AID 1964107, 2024; also: nearly all actives have a fitted effect of over 60% in size
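Purified recombinant nsP2pro (150 nM final) in 10 mM Tris-HCl pH 8.0 with 0.01% Tween 20 was preincubated 15 min at room temperature with compound (7 concentrations, up to 25 uM). FRET peptide 2 substrate (2.5 uM final) was then added; fluorescence was read after 1 h.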
CHIKV nsP2 cell: Secondary cell base assay for inhibitors of NSP2Pro Chikungunya virus (CHIKV). Potency, µM (doses to about 51.1 µM), inactives show top-dose activity change, negative = inhibition, hits mostly inhibitors. cell-based CHIKV nsP2 protease reporter assay. shares compounds with nsP2pro inh. 450 tested, 10% active. AID 1964100, 2024; also: nearly all actives have a fitted effect of over 70% in size
CHIKV NSP2 FL: Selectivity profile for inhibitors of NSP2Pro chikungunya virus (CHIKV): Full length NSP2 enzyme counterscreen (CHIKV-NSP2) | shares compounds with nsP2pro inh | Potency, µM (doses to about 50.7 µM), without a hit: at the top dose activity change, negative = inhibition, hits mostly inhibitors | 410 tested, 39% active | AID 1964101, 2024 | Full-length CHIKV NSP2 protease enzymatic counterscreen; also: nearly all actives have a fitted effect of over 65% in size
Furin counterscr: Selectivity profile for inhibitors of NSP2Pro chikungunya virus (CHIKV): Human furin counterscreen | shares compounds with nsP2pro inh | 410 tested, 6% active | Potency, µM (highest dose often 50.6 µM), for the others: top-dose activity change, negative = inhibition, most hits filed as inhibitors | Recombinant human furin enzymatic counterscreen, fluorogenic substrate | AID 1964102, 2024
NS23 peptide cs: Selectivity profile for inhibitors of NSP2Pro chikungunya virus (CHIKV): Endogenous NS2/3 peptide Counterscreen | 410 tested, 34% active | shares compounds with nsP2pro inh | Purified CHIKV nsP2 protease, endogenous NS2/3 peptide cleavage | Potency, µM (top dose mostly 51 µM), without a hit: at the top dose activity change, negative = inhibition, usual class: inhibitors | AID 1964103, 2024; also: nearly all actives have a fitted effect of over 55% in size
Papain cs: Selectivity profile for inhibitors of NSP2Pro chikungunya virus (CHIKV): Papain Counterscreen; Potency, µM (titrated, usually from 51 µM), inactives show at the top dose activity change, negative = inhibition, hits mostly inhibitors; shares compounds with nsP2pro inh; purified papain protease activity, enzymatic inhibition; 410 tested, 5% active
Target sequence (P00784 whole entry, looked up): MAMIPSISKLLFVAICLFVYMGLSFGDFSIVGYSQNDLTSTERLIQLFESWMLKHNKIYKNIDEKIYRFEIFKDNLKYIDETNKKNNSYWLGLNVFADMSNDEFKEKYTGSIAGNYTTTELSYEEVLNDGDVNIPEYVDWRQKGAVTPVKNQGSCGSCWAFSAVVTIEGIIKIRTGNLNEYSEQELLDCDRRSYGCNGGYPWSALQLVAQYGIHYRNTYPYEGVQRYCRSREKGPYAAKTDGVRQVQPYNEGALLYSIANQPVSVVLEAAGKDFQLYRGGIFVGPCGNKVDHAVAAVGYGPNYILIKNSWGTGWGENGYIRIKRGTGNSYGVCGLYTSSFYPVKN
nsP2pro confirm: Confirmatory qHTS for inhibitors of NSP2Pro chikungunya virus (CHIKV). shares compounds with nsP2pro inh. CHIKV nsP2 protease enzymatic activity, qHTS. Potency, µM (titrated, usually from 25.5 µM), for the others: at the highest dose activity change, negative = inhibition, hits mostly inhibitors. 410 tested, 43% active; also: nearly all actives have a fitted effect of over 75% in size
HCV NS3 4A cs: Selectivity profile for inhibitors of NSP2Pro chikungunya virus (CHIKV): NS34A-HCV Counterscreen; shares compounds with nsP2pro inh; HCV NS3/4A protease biochemical counterscreen; Potency, µM (titrated, usually from 50.9 µM), actives largely listed as inhibitors; 410 tested, 20% active; also: nearly all actives have a fitted effect of over 55% in size
* marks the source's active call; other numbers are inactive results; i = inactive; ? = inconclusive; [ ] = dose if it differs, or a comment. Calls follow the shape of the full dose curve. % is scaled to controls: 0 for no effect and ±100 for the full control effect; potency is read from the fitted curve at half-maximal effect.

SMILES	nsP2pro inh	others
C[C@@H](Oc1cc(-n2cnc3ccc(OC4CCN(C)CC4)cc32)sc1C(N)=O)c1ccccc1C(F)(F)F	199%
O=C(O)CCSC[C@H]1O[C@@H]2O[C@H]3[C@H](O)[C@@H](O)[C@@H](O[C@H]4[C@H](O)[C@@H](O)[C@@H](O[C@H]5[C@H](O)[C@@H](O)[C@@H](O[C@H]6[C@H](O)[C@@H](O)[C@@H](O[C@H]7[C@H](O)[C@@H](O)[C@@H](O[C@H]8[C@H](O)[C@@H](O)[C@@H](O[C@H]9[C@H](O)[C@@H](O)[C@@H](O[C@H]1[C@H](O)[C@H]2O)O[C@@H]9CSCCC(=O)O)O[C@@H]8CSCCC(=O)O)O[C@@H]7CSCCC(=O)O)O[C@@H]6CSCCC(=O)O)O[C@@H]5CSCCC(=O)O)O[C@@H]4CSCCC(=O)O)O[C@@H]3CSCCC(=O)O	192%
CCOC(=O)c1cccc(-n2cnc(/C=C3\NC(=O)N(CC(=O)O)C3=O)c2)c1	5%
COc1ccc2nc(-c3ccc(Cl)cc3)sc2c1	4%
Cc1ccc(-c2csc3ncnc(Sc4nnnn4C)c23)cc1	i
COc1ccccc1S(=O)(=O)Nc1cnccc1C(=O)Nc1nc(-c2ccccc2)cs1	i
O=C(Nc1ccc2nc(SCC(=O)N3CCc4ccccc43)sc2c1)c1cccc(Cl)c1	-16%
Cc1cccc(-n2cnc3cc(C(=O)N4CCN(C)CC4)ccc32)c1	i
CO[C@H]1c2cc(C(C)C)c(O)c(O)c2[C@@]23CCCC(C)(C)C2[C@@H]1OC3=O (stereo not given in full)	6.1µM*	CHIKV nsP2 cell=-19%[33.5 µM];CHIKV NSP2 FL=16µM*;Furin counterscr=-10%[33.5 µM];NS23 peptide cs=13µM*;Papain cs=?;nsP2pro confirm=5.5µM*;HCV NS3 4A cs=i
N#Cc1ccc(-c2ccc(CNc3ccc(C4CCNCC4)cc3)o2)cc1	-8%
[2H]C([2H])([2H])NC(=O)c1nnc(NC(=O)C2CC2)cc1Nc1cccc(-c2ncn(C)n2)c1OC	1%
CC(=O)Nc1ccc(CC(=O)O)cc1	2%
O=C(Nc1nc(-c2ccccc2)cs1)c1ccncc1NS(=O)(=O)c1ccc(F)cc1	i
O=C(C1CCCN([S+](=O)([O-])c2cccc(C(F)(F)F)c2)C1)N1CCC(c2nc3ncccc3[nH]2)C1 (stereo not given)	4%
C=C1C(=O)O[C@H]2C1[C@H](OC(=O)/C(=C/CO)COC(=O)/C(C)=C/CO)CC(=C)[C@@H]1CC(=O)[C@@H](C)[C@@H]12 (stereo not given in full)	1.2µM*	CHIKV nsP2 cell=?;CHIKV NSP2 FL=1.8µM*;Furin counterscr=-5%[17.3 µM];NS23 peptide cs=3.6µM*;Papain cs=-7%[17.2 µM];nsP2pro confirm=0.87µM*;HCV NS3 4A cs=?
CNC[C@H](O)c1cccc(O)c1	2%
COc1cc2ncnc(Nc3cccc(I)c3)c2cc1OC	55%
COc1ccc(CNC(=O)C2CCC(CNS(=O)(=O)c3ccc4c(c3)CCCC(=O)N4)CC2)cc1 (stereo not given)	-10%
CCCS(=O)(=O)Nc1ccc2n(c1=O)C[C@H]1C[C@@H]2CN(C(=O)c2ccc(-c3ccccc3)cc2)C1	?	CHIKV nsP2 cell=-2%;CHIKV NSP2 FL=?;Furin counterscr=-8%;NS23 peptide cs=?;Papain cs=-8%;nsP2pro confirm=-4%;HCV NS3 4A cs=?
O=C(CCn1ccn2nc3c(c2c1=O)CCCC3)Nc1ccc(F)cc1F	-1%
CC(C)CC(C(=O)NC(C(=O)OC1CCCC1)c1ccccc1)C(O)C(=O)NO (stereo not given)	-20%
COC(=O)c1ccccc1NC(=O)c1cc2nc(-c3ccccc3)cc(-c3ccccc3)n2n1	-19%
